The list is not random: actives were taken first. Their share in the collection is about 1.4%.
Rango complex inh: inhibitors of Rango-importin beta complex formation; Q14974; Rango CFP/YFP FRET sensor + importin beta, 45 min; Potency, µM (doses to about 92.2 µM), for inactives: at the highest dose inhibition of complex formation; 340,000 compounds, 0.031% hits;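 note: potency is the fitted concentration of half-maximal effect; 0% = DMSO wells and 100% = buffer wells lacking importin beta; nearly all actives have a fitted effect of over 15% in size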
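Inhibition scored from the CFP 486 nm/YFP 530 nm FRET ratio 45 min after adding 0.125 microM importin beta to 50 nM Rango biosensor preincubated 5 min with compound (room temperature, PBS with DTT, Tween-20, BSA). No-importin wells as positive control.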
CCT modulator: changes cytosolic chaperonin activity; purified chaperonin ATPase assay, HTRF ADP detection, 30 min; activity change, % (concentration not given with the values), hits read low; 360,000 compounds, 0.3% hits; AID 651819; in the data active = activity change below about -30%; note: % is set by controls: 0 for no effect and ±100 for the full control effect
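Enzyme 40 or 20 nM (batch-dependent) in Tris pH 7.4/KCl/MgCl2/DTT; cpd 76 uM single point; ATP 10 uM; 30 min 37 °C; Transcreener ADP HTRF detection, 30 min RT; ratio 665/615.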
hERG WT inh: KCNH2 (human, wildtype) channel inhibition; U2OS, BacMam KCNH2, thallium flux FluxOr; stronger effect = lower value; AID 720551; 340,000 compounds, 0.37% hits; Q12809; activity change, % at 1.84 µM;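 active = maximum activity change below -70%; inconclusive = maximum activity change between -70% and -50%; inactive = maximum activity change above -50%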; note: % is set by controls: 0 for no effect and ±100 for the full control effect
Target sequence (Q12809 whole entry, looked up): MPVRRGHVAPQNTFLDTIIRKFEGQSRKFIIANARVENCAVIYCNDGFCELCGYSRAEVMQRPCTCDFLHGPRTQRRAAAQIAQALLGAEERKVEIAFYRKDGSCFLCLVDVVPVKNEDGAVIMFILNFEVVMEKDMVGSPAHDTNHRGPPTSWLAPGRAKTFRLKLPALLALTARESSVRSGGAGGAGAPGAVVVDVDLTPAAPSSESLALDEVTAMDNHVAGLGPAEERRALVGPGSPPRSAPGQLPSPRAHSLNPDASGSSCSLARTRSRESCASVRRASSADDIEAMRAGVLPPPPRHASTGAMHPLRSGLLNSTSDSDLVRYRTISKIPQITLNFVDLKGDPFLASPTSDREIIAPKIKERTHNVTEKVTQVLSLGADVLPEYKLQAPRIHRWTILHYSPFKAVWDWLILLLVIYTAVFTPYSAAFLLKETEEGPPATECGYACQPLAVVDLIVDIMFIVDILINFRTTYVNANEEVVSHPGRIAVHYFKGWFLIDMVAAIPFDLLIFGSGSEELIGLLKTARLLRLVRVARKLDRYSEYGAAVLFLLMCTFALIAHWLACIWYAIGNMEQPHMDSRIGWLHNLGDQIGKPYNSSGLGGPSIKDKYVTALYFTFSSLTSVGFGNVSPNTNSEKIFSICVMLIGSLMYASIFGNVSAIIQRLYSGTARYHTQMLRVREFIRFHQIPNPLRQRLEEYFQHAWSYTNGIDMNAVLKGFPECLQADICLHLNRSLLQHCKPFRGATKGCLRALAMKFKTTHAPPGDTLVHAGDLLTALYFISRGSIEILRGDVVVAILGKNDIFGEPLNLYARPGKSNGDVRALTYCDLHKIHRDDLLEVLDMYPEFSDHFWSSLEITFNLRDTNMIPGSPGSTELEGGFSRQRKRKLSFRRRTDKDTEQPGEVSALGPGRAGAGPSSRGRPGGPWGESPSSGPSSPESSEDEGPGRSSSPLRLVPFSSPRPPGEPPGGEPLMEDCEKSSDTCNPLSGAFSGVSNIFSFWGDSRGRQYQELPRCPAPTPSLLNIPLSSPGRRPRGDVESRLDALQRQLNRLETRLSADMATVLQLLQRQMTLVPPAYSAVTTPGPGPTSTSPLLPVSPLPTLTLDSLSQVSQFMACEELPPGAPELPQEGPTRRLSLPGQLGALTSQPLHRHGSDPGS
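U2OS cells were transduced with wild-type KCNH2 virus (2.03 x 10^8 / mL) for 4 h at room temperature, then cultured overnight at 37 C. Thallium flux was read with FluxOr dye. Rate constants were normalized to DMSO controls.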
MmCpn inh: inhibitors of Methanococcus maripaludis chaperonin TRiC (MmCpn). purified Mm-Cpn ATPase, ADP Transcreener TR-FRET. Potency, µM (highest dose often 76.9 µM), for the others: at the top dose activity, negative = inhibition, hits mostly inhibitors. 330,000 compounds, 0.031% hits; active = well fitted inhibition curve with a large enough effect; inconclusive = small, poorly fitted or top-dose-only effect; note: potency is the fitted concentration of half-maximal effect; % is set by controls: 0 for no effect and ±100 for the full control effect; nearly all actives have a fitted effect of over 80% in size
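ATPase turnover read by TR-FRET ADP competition (Eu cryptate antibody/ADP-d2, 665/590 nm): 10uM ATP final, 25nM Mm-CPN final, 30 min 37degC after 10-min compound preincubation, pH 7.4 Tris/KCl/MgCl2/DTT buffer.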
Rango dissoc inh: prevents RanGTP from dissociating the Rango-importin beta complex; 340,000 compounds, 0.071% hits; Biochemical FRET Rango-importin beta, RanGTP-induced dissociation; O95149+P62826; Potency, µM (series often up to 46.1 µM), for inactives: at the highest dose activity change, negative = inhibition; note: potency is the fitted concentration of half-maximal effect; % of control where 0% means no effect; nearly all actives have a fitted effect of over 45% in size
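Rango (0.1 uM)–importin beta (0.25 uM) complex; RanGTP-RCC1 trigger; 45 min RT; CFP/YFP FRET read.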
KCNH2 3.1 inh: blocks the human KCNH2 3.1 channel isoform; U2OS KCNH2 3.1, thallium flux FluxOr; stronger effect = lower value; activity change, % (tested at about 1.8 µM); 340,000 compounds, 0.95% hits; AID 720553;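 active = maximum activity change below -70%; inconclusive = maximum activity change from -70% to -50%; inactive = maximum activity change above -50%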;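 note: thallium influx rate constant from kinetic fluorescence after stimulation buffer; % is set by controls: 0 for no effect and ±100 for the full control effect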
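Virally transduced U2OS (3.1 isoform, 4 h infection in dark at RT) → overnight 37 C → FluxOr + Red40 in HBSS/HEPES, 45 min → stimulation buffer, 2 min kinetic read → rate constant vs DMSO controls.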
An asterisk follows results filed as active; i = inactive; ? = inconclusive; . = no result shown; ! = repeats disagree. Unless noted, calls come from the whole dose curve.

SMILES	Rango complex inh	CCT modulator	hERG WT inh	MmCpn inh	Rango dissoc inh	KCNH2 3.1 inh
Cc1ccc(S(=O)(=O)N2CCN(c3ccc(C(F)(F)F)cc3[N+](=O)[O-])CC2)cc1	-1%	-2	-1	1%	-20%	-15
O=C(COC(=O)c1cc(-c2cccc3ccccc23)nc2ccccc12)NC1CCS(=O)(=O)C1 (centres undefined)	-1%	-112*	-3	?	-6%	13
O=[N+]([O-])c1ccc2nc[nH]c2c1	2%	1	-17	.	-11%	-84*
COc1ccc(CCNC(=O)C2CCN(Cc3nc(-c4ccccc4C)oc3C)CC2)cc1OC	-2%	2	24	-6%	-6%	-21
O=C1c2ccccc2C(=O)N1CCSC(=S)N1CCOCC1	-1%	0	-11	-1%	0%	15
CCOc1ccc(NC(=O)NCCN2CCN(c3cccc(C)c3C)CC2)cc1	1%	0	36	-5%	-5%	-89*
COc1ccc(C(C)=O)cc1CSc1nnc(Nc2ccccc2C)s1	?	1	17	-19%	3%	-117*
Cc1ccc(C(=O)NCCc2nnc3ccc(NCc4ccc5c(c4)OCO5)nn23)cc1	2%	-1	0	-4%	-13%	.
Nc1nc(N2CCN(C(=O)c3ccco3)CC2)nc2ccc(Br)cc12	7%	1	.	?	18%	-89*
CC(=Nc1ccccc1)C1=C(O)C(Cc2ccc(O)cc2)NC1=O (centres undefined)	3%	-68*	5	.	1%	-1
O=[N+]([O-])c1ccc(NC(c2ccccc2)c2ccc3cccnc3c2O)cc1 (centres undefined)	2%	0	-12	.	10%	-71*
COc1ccc(-c2cc(C(=O)Nc3cnn(Cc4ccccc4C)c3)no2)cc1OC	1%	1	-248*	1%	15%	-14
O=C(N/N=C/CCc1ccccc1)c1ccc(CN2c3cccc4cccc(c34)S2(=O)=O)cc1	2%	0	18	?	-13%	-78*
CC(=O)c1ccc(OCC(O)CN2CCN(Cc3ccccc3)CC2)cc1 (centres undefined)	-5%	-1	3	-1%	16%	-13
CC(NC(=O)COC(=O)CNC(=O)c1ccccc1Cl)C1CC2CCC1C2 (centres undefined)	-2%	-40*	15	2%	0%	3
CC(C)CNC(=O)CCCc1c[nH]c2ccccc12	-3%	3	-70*	-1%	4%	-12
CCOc1ccc(CN(C)CC(O)COC(c2ccc(OC)cc2)c2ccc(OC)cc2)cc1 (centres undefined)	-4%	-3	-85*	-1%	-11%	-93*
COc1cc(/C=C2\SC(c3ccc(C)cc3)=NC2=O)cc(OC)c1OC	-1%	-64*	-10	-1%	-20%	3
COc1ccc(NC(=O)CCCc2ccccc2)c(OC)c1	0%	-1	-11	-4%	16µM*	9
COc1ccccc1-n1c(SCC(=O)c2ccc(O)cc2O)nc2cc([N+](=O)[O-])ccc21	4%	1	5	-5%	-2%	0
CC(C(=O)O)N1C(=O)C2C3CC(C2C1=O)C1C(c2ccccc2)c2sc(=O)[nH]c2SC31 (centres undefined)	?	-2	1	-1%	23µM*	-9
Cc1cc(C)c[n+](CC(=O)c2c(C)cc(C)c([N+](=O)[O-])c2C)c1	1%	-2	-2	-3%	-5%	-6
Cc1ccc2c(c1)C(=O)N1[C@H]3c4cc(Cl)ccc4OC[C@@H]3[C@H](c3ccccc3)[C@]1(C)C(=O)N2	2%	1	-7	0%	21%	-83*
COc1ccc(N2CC(C(=O)Nc3nnc(SCC(=O)NCC4CCCO4)s3)CC2=O)cc1 (centres undefined)	-5%	-1	-128*	.	-10%	-197*
Cc1ccc(/C(N)=N/OC(=O)c2cccs2)cc1	-1%	-1	-176*	1%	0%	-185*
SMILES	Rango complex inh	CCT modulator	hERG WT inh	MmCpn inh	Rango dissoc inh	KCNH2 3.1 inh
CCOc1ccc(C(=O)Nc2cc(-c3nc4ccccc4[nH]3)ccc2C)cc1[N+](=O)[O-]	3%	-1	-31	1%	-7%	-86*
Cc1cccc(C)c1NC(=O)Cn1nnnc1N	0%	0	-4	0%	8%	-91*
COc1cccc(C2=CC(c3ccc(OC)c(OC)c3)NC(=S)N2)c1 (centres undefined)	?	-1	-5	-4%	7.3µM*	13
CCOc1ccc(NC(=O)Nc2cnccn2)cc1	-2%	-1	-7	1%	-7%	14
C/C(=N\NC(=O)COc1cc(C)cc(C)c1)c1cccc(NC(=O)C2CCC2)c1	5%	-2	3	1%	7%	-2
COc1ccc(C(=O)NC2CCCCCC2)cc1S(=O)(=O)Nc1ccc(Br)cc1	-2%	0	-7	1%	6%	-80*
CC(=O)c1ccc(Oc2cc(C)nc(N3CCOCC3)n2)cc1	3%	0	-2	1%	19%	-136*
CC(C)c1ccc(NC(=O)c2cc(S(=O)(=O)NCC3COc4ccccc4O3)ccc2F)cc1 (centres undefined)	-3%	0	13	1%	7%	-72*
Cc1cc2c(s1)c1c(C)nn(Cc3ccccc3F)c(=O)c1n2C	.	.	.	-16%	.	.
O=C(NCCN1CCOCC1)c1cc(Sc2ccc(F)cc2F)nc2ccccc12	-2%	-1	0	1%	7%	-6
Cc1c(-c2ccccc2)nc2ccccc2c1C(=O)OCC(=O)Nc1ncc(C(F)(F)F)cc1Cl	-4%	-53*	-9	?	-11%	-6
C=CCNC(=O)C1(c2ccccc2)CC1(Cl)Cl (centres undefined)	-1%	2	2	0%	14%	7
COc1ccc(C2=CC(c3ccc(OC)c(OC)c3)NC(=S)N2)cc1 (centres undefined)	?	0	2	-3%	?	11
O=C(c1ccc(S(=O)(=O)N2CCCCC2)cc1)N1CCN(CCN2C(=O)c3cccc4cccc(c34)C2=O)CC1	-2%	-1	18	0%	-8%	-18
O=C(NC1CC1)C1=C[C@H](c2ccc(Br)cc2)C[C@H](OCc2ccc(CO)cc2)O1	-4%	0	0	0%	-2%	-10
O=C(/C=C/c1ccccc1)NC(=S)Nc1ncccn1	1%	-1	6	-1%	0%	7
CCCCCCN1CCN(C2CN(Cc3cn(Cc4ccccc4)nn3)S(=O)(=O)C2)CC1 (centres undefined)	.	-32*	.	.	.	.
CCCCNC(=O)C1CC(=O)N(c2ccc(OC)cc2)C1c1ccc(OC)cc1 (centres undefined)	0%	0	7	-1%	8%	11

Source: PubChem (National Center for Advancing Translational Sciences (NCATS))
